Source: PubChem BioAssay (NCI)
About 79,000 compounds went through this panel and 15% of them were active in at least one assay; those are over-represented in the sample as a whole. Unmarked numbers belong to inactive results. Calls of active or inactive are those of the source. No stated cut-off is given here; in the data, active means growth inhibition above about 70%; inactive means the rest.

Experiment: NCI Yeast Anticancer Drug Screen. Data for the rad52 strain (AID 147);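 further: 0% = growth of vehicle-treated control cultures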
Settings: S. cerevisiae rad52 mutant growth inhibition, hits give high values
Protocol: Growth inhibition of yeast strains with defined genetic alterations is measured as a screen for potential anti-cancer activity. Selected strains with alterations in DNA damage repair or cell cycle control were exposed to compounds and growth inhibition was measured relative to vehicle treated controls. The strain used in this assay is rad52

SMILES	growth inhibition (at 1.2 µM)	growth inhibition (at 3.7 µM)	growth inhibition (at 11.0 µM)	growth inhibition (at 33.0 µM)	growth inhibition (at 100.0 µM)
Cc1cccc(C)c1NC(=O)C(C#N)C1=C(Cl)C(=O)c2ccccc2C1=O (stereo not given)	-43%	46%	93% (active)	95% (active)	94% (active)
Nc1cc2c(cc1N)-c1ccccc1C2=O	-3%	-3%	2%	23%	87% (active)
O=C(C#Cc1ccccc1)Nc1ccccc1	-14%	-11%	-7%	23%	97% (active)
CC(C)N(CCCNc1c2ccccc2nc2cccc([N+](=O)[O-])c12)C(C)C	51%	87% (active)	95% (active)	97% (active)	98% (active)
CCCCCCCSCC1C(=O)C23C(O)C1CCC2C12COC3(O)C(O)C1C(C)(C)CCC2O (stereo not given)	13%	14%	71% (active)	94% (active)	85% (active)
COc1ccc(C(OCC2OC(n3cnc4c(=O)n(Cc5ccccc5[N+](=O)[O-])nnc43)C(O)C2O)(c2ccccc2)c2ccc(OC)cc2)cc1 (stereo not given)	12%	16%	18%	19%	15%
C[C@H](CCC1=NC(C)(C)CO1)C1CCC2[C@@H]3C(O)C[C@@H]4CC(O)CC[C@]4(C)C3CC[C@@]21C (stereo not given in full)	-3%	-5%	-9%	70% (active)	99% (active)
Nc1ccc(N=Nc2ccc(-c3ccc(O)cc3)cc2)c2ccc(S(=O)(=O)O)cc12	-3%	2%	17%	39%	54%
